According to PMC4336329 (PLoS ONE, 2015):
The campaign covered roughly 310,000 compounds. About 14,000 (4.5%) showed an effect of 50% or more. The effect is printed as a negative number. Only a selection was taken, and strong results are over-represented in it overall.

biological target: human ether-à-go-go-related gene (hERG) potassium channel (human, UniProt Q12809); test: primary screen, population patch clamp on CHO cells stably expressing hERG; higher = less effect of the substance
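Further: peak tail current of the secondary pulse compared with the same well before compound.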

human ether-à-go-go-related gene (hERG) potassium channel, sequence (Q12809 whole entry, looked up): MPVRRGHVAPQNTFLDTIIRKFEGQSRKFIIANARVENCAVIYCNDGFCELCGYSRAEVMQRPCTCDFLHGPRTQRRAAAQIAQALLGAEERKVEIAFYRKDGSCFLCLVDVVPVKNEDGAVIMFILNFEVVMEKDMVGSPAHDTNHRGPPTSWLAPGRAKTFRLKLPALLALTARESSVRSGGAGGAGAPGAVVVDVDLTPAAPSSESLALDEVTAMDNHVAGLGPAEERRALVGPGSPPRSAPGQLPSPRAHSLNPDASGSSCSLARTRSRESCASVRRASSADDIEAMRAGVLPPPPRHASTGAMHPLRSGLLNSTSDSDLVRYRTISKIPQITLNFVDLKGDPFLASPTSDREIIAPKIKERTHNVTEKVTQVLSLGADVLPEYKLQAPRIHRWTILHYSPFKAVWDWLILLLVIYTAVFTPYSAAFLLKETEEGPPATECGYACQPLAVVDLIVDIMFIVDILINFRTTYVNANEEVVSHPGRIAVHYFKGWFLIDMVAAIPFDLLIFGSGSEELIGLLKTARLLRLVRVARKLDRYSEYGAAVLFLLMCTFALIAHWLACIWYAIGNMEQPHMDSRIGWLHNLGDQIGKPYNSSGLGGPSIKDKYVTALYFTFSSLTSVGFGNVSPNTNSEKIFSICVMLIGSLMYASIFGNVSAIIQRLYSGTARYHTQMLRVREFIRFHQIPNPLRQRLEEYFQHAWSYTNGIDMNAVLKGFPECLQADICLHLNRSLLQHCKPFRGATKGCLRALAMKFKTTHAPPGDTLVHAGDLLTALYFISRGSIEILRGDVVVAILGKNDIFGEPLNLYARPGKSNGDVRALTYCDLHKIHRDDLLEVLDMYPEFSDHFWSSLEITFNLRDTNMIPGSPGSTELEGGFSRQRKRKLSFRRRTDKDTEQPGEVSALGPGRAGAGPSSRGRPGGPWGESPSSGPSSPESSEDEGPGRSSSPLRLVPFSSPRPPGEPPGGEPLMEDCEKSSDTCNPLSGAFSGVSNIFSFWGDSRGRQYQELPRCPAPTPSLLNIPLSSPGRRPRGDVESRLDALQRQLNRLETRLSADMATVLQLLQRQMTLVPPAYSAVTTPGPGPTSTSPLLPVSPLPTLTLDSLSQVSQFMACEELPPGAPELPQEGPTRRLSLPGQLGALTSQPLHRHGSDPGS

| SMILES | hERG current change (%, negative = inhibition) at 10uM [%] |
| --- | --- |
| COCc1cc(CN2CCCC(C(=O)Nc3ccc(-c4ccco4)cc3)C2)ccc1OC (stereo not drawn) | -7.12 |
| Cc1c(O)c(S(=O)(=O)c2ccccc2)c(=O)n(-c2ccccc2)c1-c1ccccc1 | 3.84 |
| CCC(C)NC(=S)Nc1ccc2nc(N3CCOCC3)cc(C)c2c1 (stereo not drawn) | 5.86 |
| COC(=O)c1cc(NS(=O)(=O)c2cccc(Cl)c2)ccc1N1CCOCC1 | 2.66 |
| C/C(CCc1ccc2c(c1)OCO2)=N\NC(=O)c1ccccc1 | 9.96 |
| COc1cccc(CN2CC(C(=O)NCCc3ccc(C)s3)CCC2=O)c1 (stereo not drawn) | -26.5 |
| CCOC(=O)C1(CCOc2ccccc2)CCN(Cc2ccc(COC)o2)CC1 | -63.7 |
| CCN(C(=O)CSc1ccc2c(c1)OCCO2)C1CCS(=O)(=O)C1 (stereo not drawn) | 9.65 |
| COc1cc2c(cc1O)[C@@H]1Cc3cc(O)c(OC)cc3[C@H](C2)N1C | 11.3 |
| O=C(c1ccco1)N1CCN(C(c2ccccc2)c2nnnn2Cc2cccs2)CC1 (stereo not drawn) | -38.9 |
| Cc1oc2c(CN3CCCCC3C)c(O)ccc2c(=O)c1-c1ccc(Br)cc1 (stereo not drawn) | -50.9 |
| O=S(=O)(c1ccc(OCC(O)CN2CCc3ccccc3C2)cc1)N1CCOCC1 (stereo not drawn) | -4.43 |
| O=C(OCC#CCSc1nnc(-c2ccncc2)o1)c1cccs1 | -53.2 |
| Cc1ccc(N2CCN(C(=O)c3ccccc3F)CC2)c(C)c1 | -8.81 |
| COc1ccc(N2C(=NC(=O)C3CCCO3)SC3CS(=O)(=O)CC32)cc1 (stereo not drawn) | 5.78 |
| COc1cc(OC)c2c(-c3ccccc3)cc(=O)oc2c1C(CCN1CCCCC1)c1ccc(N(C)C)cc1 (stereo not drawn) | -25 |
| COC(=O)C1=C(c2ccccc2OCc2ccccc2)C[C@@H]2CC[C@H]1N2C(=O)NCc1ccc(C(F)(F)F)cc1 | -4.61 |
| COc1ccc(CNC(=O)C2CC(=O)N(C3CCCC3)C2)cc1 (stereo not drawn) | -8.14 |
| O=C(CN(C(=O)Cn1nnc(-c2cccs2)n1)c1ccc2c(c1)OCCO2)NC1CCCCC1 | -13.2 |

| SMILES | hERG current change (%, negative = inhibition) at 10uM [%] |
| --- | --- |
| Cn1c(OCc2cccnc2)nc2c1c(=O)n(Cc1ccccc1)c(=O)n2C | -56.1 |
| CCn1c(SCC(=O)NCc2cccs2)nnc1-c1cccs1 | -20.9 |
| Cc1ccccc1NC(=O)c1ccccc1NC(=O)c1ccccc1F | 11.3 |
| O=C(NCCc1ccccc1)C1CCN(S(=O)(=O)c2cccs2)CC1 | -2.14 |
| O=C(COC(=O)CCCN1C(=O)c2ccccc2C1=O)Nc1ncc(Cl)cc1Cl | -9.74 |
| CCCOc1ccc(C(=O)Nc2ccc(N3CCN(C(=O)c4ccco4)CC3)cc2)cc1 | 13.2 |
| Cn1c(SCC(=O)OC2CCCCC2)nnc1-c1ccco1 | 0.11 |
| CCc1nc(N2CCN(C(C)=O)CC2)c2c3c(sc2n1)CCCC3 | -20.1 |
| CCc1ccc(-c2cc3c(=O)n(CC(=O)NCCCN4CCN(Cc5ccccc5)CC4)nc(C)n3n2)cc1 | -22.7 |
| COc1cc(/C=C/c2cccc[n+]2C)ccc1OCC(=O)Nc1ccccc1.[I-] | 8.86 |
| CCOc1ccccc1CNC(=O)C1CCCN(c2ncnc3c2nc2n3CCCCC2)C1 (stereo not drawn) | -51.6 |
| O=C(CCn1c(=O)oc2ccccc21)NCCN1CCOCC1 | -2.83 |
| COc1ccc(OCCN2CCN(C(=O)c3ccc(OC)c(OC)c3)CC2)cc1 | -58.8 |
| CCCCc1ncc(CN2CCC(CC3CCCCO3)(C(=O)OCC)CC2)[nH]1 (stereo not drawn) | -45 |
| C/C(=N/NC(=O)CCC(=O)Nc1ccc(Br)cc1)c1ccc(Br)cc1 | 12.7 |
| Cc1ccccc1N1C(=O)NC(=O)/C(=C\c2cc(C)n(C)c2C)C1=O | -3.79 |
| O=C(C1CCN(c2nnc(-n3cccc3)s2)CC1)N1CCCCC1 | -6.55 |
| COc1cc(NC(=O)Cc2c(C(=O)O)n(C)c3ccccc23)cc(OC)c1OC | 35 |
| CN(CC(O)COc1ccccc1F)C1CCCCC1.Cl (stereo not drawn) | 2.08 |

| SMILES | hERG current change (%, negative = inhibition) at 10uM [%] |
| --- | --- |
| CSc1ccc(CN2CCC(n3nccc3NC(=O)CCCc3ccccc3)CC2)cc1 | -82.5 |
| CC1CCN(S(=O)(=O)c2ccc3c4c2CC(=O)N4CC(C)S3)CC1 (stereo not drawn) | 7.22 |
| Cc1ccc(S(=O)(=O)Nc2cccc(-n3cnnn3)c2)cc1C(=O)O | 3.97 |
| O=C(NNC(=O)c1cccs1)c1ccc(Br)o1 | 15.8 |
| COc1ccc(NC(=O)CC2C(=O)N(c3ccccc3)C(=O)N2CCc2cccs2)cc1 (stereo not drawn) | -32.9 |
| CCOC(=O)N1CCN(C(=O)C(C)N(c2ccccc2)S(C)(=O)=O)CC1 (stereo not drawn) | 25.1 |
| CCn1c(SCC(=O)NC2CCCC2)nnc1-c1ccoc1C | 14 |
| Cc1ccccc1NC(=O)CN1C(=O)N/C(=C\c2ccc(N3CCOCC3)c(F)c2)C1=O | 10.8 |
| NS(=O)(=O)c1ccc(CCNC(=O)c2ccc(Cl)cc2[N+](=O)[O-])cc1 | 16.7 |
| O=C(Nc1ccc(Cl)c(Cl)c1)N(CCCN1CCOCC1)Cc1cccs1 | -78 |
| Cc1ccc(S(=O)(=O)N(CC(=O)NCc2ccccn2)c2ccc(Cl)cc2)cc1 | -29.7 |
| COc1ccc2c(=O)c3c(=O)n(Cc4ccco4)c(-c4cc(OC)c(OC)c(OC)c4)nc3oc2c1 | -16 |
| C=CCOc1cccc(C2C(C(=O)c3cccs3)=C(O)C(=O)N2Cc2cccnc2)c1 (stereo not drawn) | -1.2 |
| CCSc1nnc2c(Cl)cc(Cl)cn12 | 5.28 |
| O=c1[nH]c(SCc2ccc(Cl)cc2)nc2ccccc12 | 3.49 |
| O=[N+]([O-])c1ccc(-c2cc(-c3ccc(Cl)cc3)n[nH]2)cc1 | -4.49 |
| COc1ccc(S(=O)(=O)NCC(=O)N(CC(=O)NCc2ccco2)Cc2ccc(F)cc2)cc1 | 1.94 |
| O=C1NC(=O)C(CCc2ccncc2)(CCc2ccccn2)C(=O)N1c1ccc(Br)cc1 (stereo not drawn) | -75.6 |
| COc1ccc2[nH]c3c(=O)n4c(nc3c2c1)SCC4 | 6.11 |
